Data reported in ChEMBL document CHEMBL3988442, “University of Dundee, Small-Polar-MMV Screening Library” (2021).
For some of these results: Results with a measured potency or affinity are listed apart.

Assays:
Set-up in all cases: scale not given: direction of the effect not stated beside the values
[1] = target: Protein translocase subunit SecA (Escherichia coli (strain K12)) (UniProt P10408); test: Assay to Identify E. coli SecA ATPase Inhibitors; assay type: functional; conditions: 30 µM
[2] = target: T1, Ubiquitin-activating enzyme e1, putative (Leishmania donovani (strain BPK282A1)) (UniProt E9BSI1); test: Leishmania donovani Ubiquitin Activating Enzyme (LdE1); assay type: functional; conditions: 30 µM
T1 sequence (whole entry): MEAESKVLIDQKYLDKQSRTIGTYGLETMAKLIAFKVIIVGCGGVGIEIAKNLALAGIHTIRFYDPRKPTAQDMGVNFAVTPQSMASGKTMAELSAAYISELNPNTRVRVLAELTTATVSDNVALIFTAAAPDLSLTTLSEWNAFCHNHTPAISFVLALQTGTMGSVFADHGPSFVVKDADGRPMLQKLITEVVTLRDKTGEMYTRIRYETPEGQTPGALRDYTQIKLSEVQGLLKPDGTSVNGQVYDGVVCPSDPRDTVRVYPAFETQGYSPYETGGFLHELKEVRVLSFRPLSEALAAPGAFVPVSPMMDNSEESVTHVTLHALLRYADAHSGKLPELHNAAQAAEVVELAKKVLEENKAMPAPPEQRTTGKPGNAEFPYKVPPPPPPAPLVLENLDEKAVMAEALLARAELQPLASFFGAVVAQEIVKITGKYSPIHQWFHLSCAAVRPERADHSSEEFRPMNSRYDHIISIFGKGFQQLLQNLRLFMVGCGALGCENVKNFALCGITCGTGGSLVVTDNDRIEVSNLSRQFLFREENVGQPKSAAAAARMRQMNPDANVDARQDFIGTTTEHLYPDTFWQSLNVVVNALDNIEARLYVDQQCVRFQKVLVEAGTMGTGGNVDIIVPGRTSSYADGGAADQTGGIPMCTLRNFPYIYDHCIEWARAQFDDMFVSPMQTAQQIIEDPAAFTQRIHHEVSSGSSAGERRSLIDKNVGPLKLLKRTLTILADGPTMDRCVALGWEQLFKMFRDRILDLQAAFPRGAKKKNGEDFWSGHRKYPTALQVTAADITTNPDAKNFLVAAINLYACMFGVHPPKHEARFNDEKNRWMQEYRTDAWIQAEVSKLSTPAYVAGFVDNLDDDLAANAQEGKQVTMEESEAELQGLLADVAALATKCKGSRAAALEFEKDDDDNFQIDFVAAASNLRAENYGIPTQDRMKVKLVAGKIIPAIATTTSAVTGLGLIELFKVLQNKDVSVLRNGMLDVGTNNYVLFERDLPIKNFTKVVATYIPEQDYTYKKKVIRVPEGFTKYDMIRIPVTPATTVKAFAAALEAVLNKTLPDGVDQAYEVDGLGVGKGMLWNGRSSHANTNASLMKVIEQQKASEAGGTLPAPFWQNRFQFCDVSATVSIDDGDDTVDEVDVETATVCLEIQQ

[3] = target: AMP-activated protein kinase, AMPK (Homo sapiens) (UniProt P54646+O43741+P54619+Q9UGJ0+Q9Y478+Q13131+Q9UGI9); test: AMP-dependent Kinase enzyme assay. An in vitro enzyme assay that detects ADP turnover that is directly proportional to AMPK activity. This uses naive AMPK that is activated during the assay with MK-8722; assay type: functional; conditions: 30 µM
[4] = target: Sialic acid-binding Ig-like lectin 9 (Homo sapiens) (UniProt Q9Y336); test: Hs-Siglec9 ALPHAscreen SOP 20170721; conditions: 10 µM
Trypanosoma cruzi = test: Trypanosoma cruzi phosphomannomutase and mannose-1-phosphate guanylyltransferase assay; assay type: functional; conditions: 10 µM
[5] = target: T2, Arginase-2, mitochondrial (Homo sapiens) (UniProt P78540); test: in vitro enzyme assay to detect the production of urea directly proportional to the activity of Arginase II; assay type: functional; conditions: 33.3 µM; note: in the data most compounds retested in dose-response had high values
T2 sequence (whole entry): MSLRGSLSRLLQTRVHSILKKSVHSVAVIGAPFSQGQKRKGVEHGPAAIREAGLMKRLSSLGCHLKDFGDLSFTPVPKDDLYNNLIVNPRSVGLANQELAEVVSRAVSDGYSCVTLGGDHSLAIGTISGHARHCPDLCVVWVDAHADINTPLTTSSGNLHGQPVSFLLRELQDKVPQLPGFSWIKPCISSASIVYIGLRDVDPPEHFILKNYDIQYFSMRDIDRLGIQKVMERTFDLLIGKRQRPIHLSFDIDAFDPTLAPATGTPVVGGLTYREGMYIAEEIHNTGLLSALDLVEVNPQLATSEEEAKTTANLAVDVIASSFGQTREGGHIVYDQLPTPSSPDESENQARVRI

[6] = target: T3, Proteasome subunit beta (Trypanosoma cruzi) (UniProt O96673); test: Trypanosoma cruzi proteasome chymotrypsin-like activity (TcProtChymo) assay.; note: in the data most compounds retested in dose-response had high values; assay type: functional; conditions: 9.37 µM
T3 sequence (whole entry): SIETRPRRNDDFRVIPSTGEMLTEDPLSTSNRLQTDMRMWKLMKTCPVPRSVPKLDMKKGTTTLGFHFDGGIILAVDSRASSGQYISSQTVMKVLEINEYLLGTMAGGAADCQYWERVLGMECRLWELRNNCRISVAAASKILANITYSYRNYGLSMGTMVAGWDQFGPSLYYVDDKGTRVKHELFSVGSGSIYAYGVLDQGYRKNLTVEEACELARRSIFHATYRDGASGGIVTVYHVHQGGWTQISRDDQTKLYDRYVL

Homo sapiens = species: Homo sapiens; test: To identify inhibition of the IFN signalling (Jak-Stat) pathway via expression of an eGFP reporter gene under the control of an IFN-stimulated response element (ISRE) containing MxA promoter.; assay type: functional; conditions: 30 µM
[7] = target: T4, Tyrosyl-tRNA synthetase, putative (Trypanosoma cruzi (strain CL Brener)) (UniProt Q4DSP6); test: Trypanosoma cruzi tyrosyl tRNA synthetase (TcYRS) _High Tyrosine SOP; assay type: functional; conditions: 30 µM; note: in the data most compounds retested in dose-response had high values
T4 sequence (whole entry): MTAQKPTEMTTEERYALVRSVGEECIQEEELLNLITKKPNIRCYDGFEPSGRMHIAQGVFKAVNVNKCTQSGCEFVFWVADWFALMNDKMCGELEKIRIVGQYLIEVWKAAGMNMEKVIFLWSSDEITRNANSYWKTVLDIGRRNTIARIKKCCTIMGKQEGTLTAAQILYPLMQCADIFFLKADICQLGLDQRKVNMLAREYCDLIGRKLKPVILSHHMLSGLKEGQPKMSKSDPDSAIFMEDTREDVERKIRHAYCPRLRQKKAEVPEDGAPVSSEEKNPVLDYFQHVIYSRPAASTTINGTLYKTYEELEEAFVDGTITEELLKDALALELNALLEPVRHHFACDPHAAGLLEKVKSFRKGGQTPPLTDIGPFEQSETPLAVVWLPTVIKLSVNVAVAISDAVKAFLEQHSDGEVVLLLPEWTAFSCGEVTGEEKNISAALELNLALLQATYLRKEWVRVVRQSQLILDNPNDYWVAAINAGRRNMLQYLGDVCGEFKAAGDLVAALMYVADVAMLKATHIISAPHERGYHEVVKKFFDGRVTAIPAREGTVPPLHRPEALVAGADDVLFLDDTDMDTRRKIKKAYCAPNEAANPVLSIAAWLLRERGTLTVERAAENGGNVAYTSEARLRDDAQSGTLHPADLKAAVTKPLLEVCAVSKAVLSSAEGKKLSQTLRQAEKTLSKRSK

[8] = target: T4, Tyrosyl-tRNA synthetase, putative (Trypanosoma cruzi (strain CL Brener)); test: Trypanosoma cruzi tyrosyl tRNA synthetase (TcYRS) SOP; assay type: functional; conditions: 30 µM
[9] = target: Chromo domain-containing protein 1 (Saccharomyces cerevisiae (strain ATCC 204508 / S288c) (Baker's yeast)) (UniProt P32657); test: ScCHD-1 Enzyme Inhibition Assay; assay type: functional; conditions: 30 µM; note: in the data most compounds retested in dose-response had high values
Chromo domain-containing protein 1 (Saccharomyces cerevisiae (strain ATCC 204508 / S288c) (Baker's yeast)), sequence (P32657 whole entry, the tested form may be a part): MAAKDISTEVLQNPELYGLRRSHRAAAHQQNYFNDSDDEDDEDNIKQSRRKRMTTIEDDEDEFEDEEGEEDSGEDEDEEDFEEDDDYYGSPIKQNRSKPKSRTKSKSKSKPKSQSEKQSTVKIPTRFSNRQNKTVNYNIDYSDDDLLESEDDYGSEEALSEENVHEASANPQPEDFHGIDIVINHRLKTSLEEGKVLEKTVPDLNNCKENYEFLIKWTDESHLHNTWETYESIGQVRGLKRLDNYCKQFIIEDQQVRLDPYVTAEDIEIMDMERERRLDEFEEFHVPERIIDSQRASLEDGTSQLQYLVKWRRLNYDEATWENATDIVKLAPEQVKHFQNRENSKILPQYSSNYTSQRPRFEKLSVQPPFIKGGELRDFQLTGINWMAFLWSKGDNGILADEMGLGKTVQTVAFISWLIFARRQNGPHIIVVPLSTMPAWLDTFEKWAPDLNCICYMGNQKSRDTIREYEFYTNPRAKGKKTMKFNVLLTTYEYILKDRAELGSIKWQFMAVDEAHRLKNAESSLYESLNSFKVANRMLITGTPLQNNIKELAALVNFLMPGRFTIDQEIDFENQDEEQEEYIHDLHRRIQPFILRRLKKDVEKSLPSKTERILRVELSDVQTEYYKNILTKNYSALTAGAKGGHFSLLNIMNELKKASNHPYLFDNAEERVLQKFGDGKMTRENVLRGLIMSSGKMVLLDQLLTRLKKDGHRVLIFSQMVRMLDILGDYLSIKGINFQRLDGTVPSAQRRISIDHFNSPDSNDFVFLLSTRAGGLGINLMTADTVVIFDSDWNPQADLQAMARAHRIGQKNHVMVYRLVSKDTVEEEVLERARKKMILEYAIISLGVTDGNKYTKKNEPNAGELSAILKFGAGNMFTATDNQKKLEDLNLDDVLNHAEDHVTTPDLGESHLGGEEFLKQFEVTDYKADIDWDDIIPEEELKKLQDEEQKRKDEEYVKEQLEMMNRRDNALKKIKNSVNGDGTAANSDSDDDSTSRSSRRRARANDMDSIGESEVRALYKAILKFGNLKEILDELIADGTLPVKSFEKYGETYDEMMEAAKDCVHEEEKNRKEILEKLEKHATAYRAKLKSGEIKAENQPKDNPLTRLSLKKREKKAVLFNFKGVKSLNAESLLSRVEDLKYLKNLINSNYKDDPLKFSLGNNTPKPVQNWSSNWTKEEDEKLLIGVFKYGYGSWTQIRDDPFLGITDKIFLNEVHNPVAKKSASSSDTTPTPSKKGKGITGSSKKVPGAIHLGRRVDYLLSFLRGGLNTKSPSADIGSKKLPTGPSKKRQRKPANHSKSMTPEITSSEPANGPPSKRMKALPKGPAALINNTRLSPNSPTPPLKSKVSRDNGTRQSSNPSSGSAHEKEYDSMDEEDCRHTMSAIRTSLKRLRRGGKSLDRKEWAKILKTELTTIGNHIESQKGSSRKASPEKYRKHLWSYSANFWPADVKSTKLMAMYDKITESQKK

Protein translocase subunit SecA (Escherichia coli (strain K12)), sequence (P10408 whole entry): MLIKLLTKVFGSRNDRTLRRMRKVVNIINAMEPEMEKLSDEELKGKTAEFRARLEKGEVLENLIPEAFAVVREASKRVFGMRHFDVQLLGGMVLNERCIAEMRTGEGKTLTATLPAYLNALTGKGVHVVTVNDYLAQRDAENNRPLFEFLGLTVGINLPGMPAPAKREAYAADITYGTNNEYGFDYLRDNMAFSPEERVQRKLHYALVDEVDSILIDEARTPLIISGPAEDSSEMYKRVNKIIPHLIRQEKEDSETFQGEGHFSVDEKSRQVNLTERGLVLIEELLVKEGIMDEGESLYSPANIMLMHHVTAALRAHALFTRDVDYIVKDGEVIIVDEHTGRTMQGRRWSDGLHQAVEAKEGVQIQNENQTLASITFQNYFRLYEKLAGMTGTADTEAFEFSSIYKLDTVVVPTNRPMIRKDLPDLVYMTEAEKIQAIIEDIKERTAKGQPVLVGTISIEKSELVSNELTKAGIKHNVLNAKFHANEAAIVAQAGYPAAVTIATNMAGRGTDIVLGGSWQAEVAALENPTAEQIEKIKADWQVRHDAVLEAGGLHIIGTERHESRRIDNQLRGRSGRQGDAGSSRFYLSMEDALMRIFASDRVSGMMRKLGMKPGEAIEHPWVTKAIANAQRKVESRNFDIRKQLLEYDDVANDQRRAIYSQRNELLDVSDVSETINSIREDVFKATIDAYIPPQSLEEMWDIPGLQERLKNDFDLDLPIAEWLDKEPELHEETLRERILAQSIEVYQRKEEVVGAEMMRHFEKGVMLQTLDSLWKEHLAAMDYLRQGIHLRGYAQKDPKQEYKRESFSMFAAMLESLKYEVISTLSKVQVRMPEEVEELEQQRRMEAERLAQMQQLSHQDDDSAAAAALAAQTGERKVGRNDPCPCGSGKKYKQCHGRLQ
Sialic acid-binding Ig-like lectin 9 (Homo sapiens), sequence (Q9Y336 whole entry): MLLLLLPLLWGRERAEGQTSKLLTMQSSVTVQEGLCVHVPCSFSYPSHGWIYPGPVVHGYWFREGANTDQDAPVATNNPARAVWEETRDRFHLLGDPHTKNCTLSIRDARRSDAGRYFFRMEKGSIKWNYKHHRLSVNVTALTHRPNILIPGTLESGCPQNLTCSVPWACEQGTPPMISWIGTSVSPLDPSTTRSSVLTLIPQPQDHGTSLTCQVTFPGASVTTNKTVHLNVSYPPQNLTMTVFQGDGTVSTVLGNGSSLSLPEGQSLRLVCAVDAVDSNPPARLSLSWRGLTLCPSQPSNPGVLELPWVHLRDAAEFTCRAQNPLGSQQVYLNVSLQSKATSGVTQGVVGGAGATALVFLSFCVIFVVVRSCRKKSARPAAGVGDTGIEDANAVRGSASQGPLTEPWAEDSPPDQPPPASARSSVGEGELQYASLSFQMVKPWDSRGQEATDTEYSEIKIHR

Compound | Percent Effect [1] [%] | Percent Effect [2] [%] | Percent Effect [3] [%] | Percent Effect [4] [%] | Percent Effect (Trypanosoma cruzi) [%] | Percent Effect [5] [%] | Percent Effect [6] [%] | Percent Effect (Homo sapiens) [%] | Percent Effect [7] [%] | Percent Effect [8] [%] | Percent Effect [9] [%]
O=C(c1cc(Cl)c2c(c1)OCO2)N1CCN(c2nccs2)CC1 | -3.24 | 11 | -2.85 | 1.89 | 2.55 | 3.18 | 7.45 | 3.79 | 7.53 | 15 | -3.25
CCN(CC)CCNC(=O)c1cc(C(C)C)nc(N2CCCC2)n1 | -0.4 | 20 | 1.03 | -8.5 | 2.55 | -24.1 | 12.8 | 20.4 | 0 | 12.8 | 80.8
CC(C)OCc1ncn2c1CN(Cc1ccc(F)cc1)CCC2 | -4.79 | 8.11 | 2.07 | 2.94 | -4.79 | -6.05 | 22 | -10.1 | 3.24 | 12.8 | -0.808
CCc1nc2ccccc2c(=O)n1CC1(O)CCN(S(C)(=O)=O)CC1 | -1.91 | 17.6 | 10.4 | 9.5 | 1.58 | 7.66 | 10.8 | 17.4 | 5.38 | 14.3 | -11.7
COCCN(C)C(=O)Cn1cccc(OC)c1=O | -0.736 | 5.48 | -9.15 | 4.8 | -8.53 | 3.99 | 18.4 | 4.06 | -3.12 | -1.24 | -2.41
COc1ccccc1CCNC(=O)CN1CCCC1c1noc(C)n1 (stereo not drawn) | -1.65 | 2.63 | 3.18 | 11.8 | -1.69 | 1.53 | 12.9 | 5.32 | 4.41 | 17.1 | -5.97
OC1CCN(Cc2c(C3CCCNC3)[nH]c3ncccc23)CC1 (stereo not drawn) | -5.49 | 12.2 | 11.9 | 5.12 | -5.93 | -3.94 | 8.42 | -1.37 | -5.38 | 9.09 | -6.12
Cc1ccc(CNC2CCN(CCc3ccncc3)CC2)s1 | -6.73 | -5.41 | -1.83 | 2.51 | -1.76 | 5.42 | 7.86 | 1.37 | 7.92 | 8.54 | -4.89
